High-throughput results as filed in PubChem BioAssay.
An excerpt weighted towards active compounds, which were near 1.1% of everything screened.
HDAC3 inhib: inhibitors of human histone deacetylase 3 | recombinant HDAC3, fluorogenic peptide/trypsin coupled, fluorescence | O15379 | 320,000 tested, 0.15% active | inhibition, % at 8.3 µM; in the data active means inhibition above about 26%, passing the limit was not always enough; inconclusive means no clear call, values can overlap the other calls
IDE cell inh: inhibits human insulin-degrading enzyme in HEK cells; FAbetaB cleavage, fluorescence polarization; inhibition, % at 5.59 µM; 320,000 tested, 0.41% active; AID 434962;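 active means percent inhibition above the average of all tested compounds plus 3 SD, set per screening campaign, cut at about 16% in these data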;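 further: IDE supplied by intact live HEK cells; FP after avidin binding of uncleaved biotin substrate so inhibition keeps polarization high; 0% = DMSO wells and 100% = 60 µM reference IDE inhibitor Ii1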
IDE act: IDE (human) activation, cell-based; activation, % at 5.96 µM; 340,000 tested, 0.073% active; HEK cells, FAbeta-B cleavage, fluorescence polarization; 0% vehicle, 100% cell-free pure enzyme wells;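 active means activation above the mean of all tested compounds plus 3 SD, set per screening campaign, cut at about 17% in these data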
LANA-H2B inh: blocks KSHV LANA binding to histone H2A/H2B; cell-free LANA-H2A/H2B peptide, fluorescence polarization; inhibition, % (no concentration beside the values); AID 2629; Q9QR71; 320,000 tested, 0.6% active; in the data active means inhibition mostly above about 10%, no sharp cut-off; inactive means mostly below about 6.7%
* marks the source's active call; other numbers are inactive results; u = inconclusive; x = not tested or not shown; + = active, no number.

SMILES	HDAC3 inhib	IDE cell inh	IDE act	LANA-H2B inh
CC(C)c1onc(C(=O)N2CCCCCC2)c1[N+](=O)[O-]	2.5	-0.1	2.0	33.4*
Cn1c(=O)c2c(nc(SCCN3CCOCC3)n2C)n(C)c1=O	-4.5	-1.7	-0.6	-2.0
CC(C)Oc1ccc(C(=O)Nc2ccc(S(=O)(=O)N3CCN(C)CC3)cc2)cc1	2.3	0.2	-1.4	-3.4
COCC(C)NC(=O)c1cc(-c2ccccc2OC)on1 (stereo not drawn)	-4.1	2.0	10.5	21.3*
Cc1nc(N)ncc1-c1ccc2c(c1)OCO2	3.0	5.4	1.0	7.5
COc1ccc(NC(=O)CNC(=O)C2CCCCC2)cc1OC	5.3	0.3	-0.8	5.3
Cc1ccc(Nc2ccc(C(=O)NC3CCCCC3)cn2)cc1	x	8.5	-8.2	2.8
CC(=O)Oc1ccc(C(=O)Nn2cnnc2)cc1	-5.4	1.6	5.6	18.5*
CCN(CC)CCCNC(=O)c1cc(-c2ccc(Cl)c(Cl)c2)on1	3.2	8.3	-4.1	18.8*
CN(C)CCCN(C(=O)CCSc1ccccc1)c1nc2cc3c(cc2s1)OCO3	-2.3	2.8	42.9*	-1.3
Cc1ccc(C2OC(=O)C=C2c2ccccc2)cc1 (stereo not drawn)	2.6	3.0	-0.7	2.6
O=c1cc(CN2CCCCCC2)nc2sccn12	1.4	7.5	2.5	+
CCOC(=O)CNC(=O)C12CC3CC(C1)CC(c1ccc(C)cc1)(C3)C2	4.4	3.1	-0.9	-1.8
C#CCOC(=O)c1ccccc1C(=O)n1nnc2ccccc21	93.9*	-2.7	-1.9	1.2
CCCC(=O)Nc1ccc(C(=O)n2nnc3ccccc32)cc1	75.2*	5.8	3.9	-1.8
Cc1ccc2nc(N3CCN(C)CC3)c(C#N)cc2c1	-10.7	-1.0	-0.8	1.3
CCc1c(C#N)c(SCCC(=O)Nc2ccc(OC)cc2)nc2c1C(=O)CC(C)(C)C2	0.0	2.6	-0.3	-8.3
COc1cc(OC)cc(C(=O)NC(C(=O)Nc2ccc3c(c2)OCO3)C(C)C)c1 (stereo not drawn)	-3.6	-4.6	-2.8	10.7*
Cc1ccc(NC(=O)CSCC(=O)Nc2nnc(C)s2)cc1	11.9	-4.0	3.0	-2.4
CCCCC[C@@H]1C=C(C(=O)O)[C@H](c2ccc(Cl)c(Cl)c2)N1S(=O)(=O)c1ccc(C)cc1	5.7	2.9	4.4	120.0*
NC(=O)c1cc(NC(=O)CCNS(=O)(=O)c2cccc(C(F)(F)F)c2)cc(C(N)=O)c1	4.0	1.9	-5.3	2.2
O=C(/C=C/Nc1ccccc1)c1ccccc1	9.3	-8.4	-2.6	-0.9
CCn1c(O)c(/C=C2\C=Nc3ccccc32)sc1=O	3.2	3.7	2.2	14.1*
CCOc1ccc(C(=O)COC(=O)c2nn(CC)c(=O)c3ccccc23)cc1	2.6	-2.5	2.1	12.8*
O=C(COC(=O)COc1ccc(Cl)cc1Br)NC1CCCCCC1	14.3	-3.9	2.6	-3.8
SMILES	HDAC3 inhib	IDE cell inh	IDE act	LANA-H2B inh
O=C(Nc1ccc2c(c1)CCC2)C1CCCN(c2ncccn2)C1 (stereo not drawn)	0.9	4.1	0.1	-1.8
COCCOC(=O)C1=C(C)N(c2ccccc2)C(=S)NC1c1ccccc1C(F)(F)F (stereo not drawn)	5.5	1.2	-5.6	35.0*
CCC1=Nc2cc(C(=O)NCCN3CCOCC3)ccc2Sc2ccc(C)cc21	-2.6	5.0	-0.5	5.1*
O=C(NCCCN1CCOCC1)C(Sc1ccccc1)c1ccccc1 (stereo not drawn)	u	1.0	1.4	52.7*
COC(=O)CC#N	-1.2	3.9	3.4	+
CC(=O)N1CCC(N2CCN(Cc3ccc(C)cc3)C(CCO)C2)CC1 (stereo not drawn)	1.8	2.7	1.3	76.9*
CCN(CC)c1nc(Nc2ccc(Cl)cc2)nc(OCC#N)n1	31.6*	-0.5	3.3	3.4
CN(C)CCNC(=O)C(=O)Nc1cc2c3c(c1)CCC(=O)N3CCC2	1.2	10.8	0.9	-4.5
COC(=O)[C@]1(C)N[C@H](CN(C)C(=O)Nc2ccc(Cl)cc2)[C@@H]2C(=O)N(Cc3ccccc3)C(=O)[C@@H]21	-5.4	5.9	1.3	+
CC1Sc2ccc(C(=O)OCc3ccccc3Cl)cc2NC1=O (stereo not drawn)	-1.1	-6.8	-2.0	-3.6
CCC(C)(C)NC(=O)c1ccc2c(c1)N(CC(=O)OC)C(=O)C(C)(C)O2	-5.5	1.3	2.3	18.0*
COc1ccc(NCc2nnc(SCC(=O)c3ccc(OC)cc3)o2)cc1	41.1*	2.6	-0.5	-1.6
O=C(NCCNc1ccc(Cl)cc1[N+](=O)[O-])c1cccnc1	0.5	-2.8	0.4	11.9*
COC(=O)C1=NNC2(c3ccc(Cl)cc3)C(=O)N(c3ccccc3)C(=O)C12 (stereo not drawn)	34.1*	-4.3	1.5	-3.1
Cc1ccccc1NC(=O)CS(=O)(=O)c1cn(CC(=O)N2CCOCC2)c2ccccc12	x	2.6	-0.6	1.3
Nc1nc(-c2ccco2)nn1C(=O)c1ccc(F)cc1	x	x	8.5	x
CSc1nc(-c2ccc(C)cc2)[nH]c1S(=O)(=O)c1ccccc1	4.6	4.9	5.3	1.5
O=C(Cc1ccc(Cl)cc1)NNc1c(F)c(F)cc(F)c1F	-2.0	1.5	-2.6	27.3*
CCOc1ccccc1CNC(=O)CCC(=O)N1Cc2ccccc2Oc2ncccc21	5.0	-4.5	4.6	-0.9
O=S(=O)(NCCCCNS(=O)(=O)c1ccc(F)cc1)c1ccc(F)cc1	-4.9	-4.5	2.5	4.8
CCOc1ccc(C(=O)Nc2ccc(S(=O)(=O)N3CCN(C)CC3)cc2)cc1	1.3	0.9	-3.7	14.6*
CCNC(=O)c1sc2cc(C)ccc2c1Cl	8.8	7.9	2.2	36.0*
CC1(C)Oc2c(ccc(O)c2CN2CCOCC2)C2=C1CCCC2	x	x	2.5	x
CCOC(=O)c1ccc(N2CCOCC2)c(NC(=O)c2ccc3c(c2)OCO3)c1	1.9	4.4	7.9	4.6
Cc1ccc(OCC(=O)OCCN2C(=O)c3ccccc3C2=O)cc1C	-0.7	8.2	-1.9	19.4*
COc1cc(/C=C2\SC(=S)N(N3CCOCC3)C2=O)ccc1O	2.1	19.1*	-29.6	-1.0
O=C(COc1ccc(Br)cc1CO)Nc1ccc(S(=O)(=O)N2CCCCC2)cc1	1.1	13.8	-8.7	+
COc1ccc(C(=O)COC(=O)c2sc(C)nc2C)cc1F	-1.0	0.5	-4.3	2.4
